PubChem BioAssay AID743395 (Broad Institute, 2014)
Hit rate of the full screen: of about 1,200 compounds, about 480 (40%) were called active. No rule for the calls is given here. So high a share suggests a set chosen from earlier hits. These entries were drawn from the full list. Results with a measured potency or affinity are listed apart.

test: viability loss in human hepatoma cells – cell-based, CellTiter-Glo luminescence, cherry-pick, set 2, cytotoxicity control, dose response (AID 743395); settings: HepG2 viability, CellTiter-Glo ATP luminescence, 72 h; series mostly up to 26 µM

| SMILES | outcome |
| --- | --- |
| O=C(CN1CCN(S(=O)(=O)c2ccc(F)c(Cl)c2)CC1)N1CCc2ccccc2C1 | inactive |
| Cc1ccc(C)c(NC(=O)CSc2nc3c(c(=O)n2C)SC(C)C3)c1 (stereo not drawn) | inactive |
| Cc1ccc(NC(=O)c2c(C)noc2C)cc1S(=O)(=O)N1CCOCC1 | inactive |
| COC(=O)c1c(-c2ccc(C)cc2)csc1NC(=O)c1c(-c2ccccc2)noc1C | inactive |
| O=C(CSc1nc2ccccc2n1-c1ccccc1)Nc1ncc(Cl)cc1Cl | inactive |
| O=C(COc1ccc(F)cc1Cl)Nc1cccc(S(=O)(=O)N2CCCCCC2)c1 | inactive |
| O=S1(=O)CCN(C(CO)c2ccccc2)CC1 (stereo not drawn) | inactive |
| COc1ccc(/C=C2\SC(=O)N(CCNC(=O)C3=COCCO3)C2=O)cc1 | inactive |
| CC1(c2ccc3ccccc3c2)CCC(=O)O1 (stereo not drawn) | inactive |
| COc1ccc(S(=O)(=O)N2CCN(CCOc3ccccc3Cl)CC2)cc1OC | inactive |
| CCCCN1C(=O)/C(=C/C=C2\Oc3ccccc3N2CC)SC1=S | inactive |
| COc1cc(/C=C2\SC(=S)N(NC(=O)c3ccncc3)C2=O)ccc1O | inactive |
| O=C(CCNS(=O)(=O)c1cccc(C(F)(F)F)c1)NC1CC1 | inactive |
| Clc1ccc(CSc2nncn2-c2ccc3c(c2)OCCO3)cc1 | inactive |
| O=C(c1cccnc1)N1CC[C@@H]2[C@H](CO)Nc3ccc(C4=CCCCC4)cc3[C@@H]21 | inactive |
| COc1ccc(S(=O)(=O)N2CC[C@@H]3[C@@H](CO)Nc4ccc(-c5ccc(C#N)cc5)cc4[C@@H]32)cc1 | inactive |
| O=S(=O)(c1ccc(F)cc1)N1CC[C@@H]2[C@@H](CO)Nc3ccc(-c4ccc(F)cc4)cc3[C@@H]21 | inactive |
| COc1ccc(S(=O)(=O)N2CC[C@@H]3[C@@H](CO)Nc4ccc(C5=CCCCC5)cc4[C@@H]32)cc1 | inactive |
| Cc1ccc(S(=O)(=O)N2CCN(C(=O)CN(Cc3ccco3)Cc3cccs3)CC2)cc1 | inactive |
| CCN(C(=O)COC(=O)c1cccc2ccccc12)c1c(N)n(Cc2ccccc2)c(=O)[nH]c1=O | inactive |
| O=C(Nc1ccc(F)cc1)C1CCN(C(=O)c2ccc(F)cc2)CC1 | inactive |
| COc1cccc(-c2nnc(SCC(=O)NC3CCS(=O)(=O)C3)n2C)c1 (stereo not drawn) | inactive |
| O=C(NCc1ccccn1)c1n[nH]c(=O)c2ccccc12 | inactive |
| O=C(Cc1ccsc1)OCC(=O)c1ccccc1 | inactive |

| SMILES | outcome |
| --- | --- |
| CCC(=O)c1ccc(OCC(=O)OCC(=O)N2CCc3ccccc3C2)cc1 | inactive |
| CN[C@H]1CCc2cc(OC)c(OC)c(OC)c2-c2ccc(N(C)CC(OC)OC)c(=O)cc21 | inactive |
| COc1c(O[C@@H]2O[C@H](CO)[C@@H](O)[C@H](O)[C@H]2O)cc2c(c1OC)-c1ccc(SC)c(=O)cc1C(NC(C)=O)CC2 (stereo partly drawn) | inactive |
| CCN(CC)c1ccc2c(cc1=O)[C@@H](NC)CCc1cc(OC)c(OC)c(OC)c1-2 | inactive |
| CO[C@H]1CN(C)C(=O)c2cc(NC(C)=O)ccc2OC[C@H](C)N(C(=O)c2ccncc2)C[C@H]1C | inactive |
| CCOC(=O)CSC1=C(C#N)C(c2ccc(C)s2)CC(=O)N1 (stereo not drawn) | inactive |
| CN(C(=O)c1ccccc1OC1CCN(S(C)(=O)=O)CC1)C1CCOC1 (stereo not drawn) | inactive |
| COCCOC(=O)c1[nH]c2c(c1C)C(=O)CC(c1cccs1)C2 (stereo not drawn) | inactive |
| Nc1ccn([C@@H]2O[C@H](C(=O)NCC(F)(F)F)[C@@H](O)[C@H]2O)c(=O)n1 | inactive |
| O=C1C=CN(C2OC(CO)C(O)C2O)C(=O)C1 (stereo not drawn) | inactive |
| Nc1ccn([C@H]2C[C@H](O)[C@@H](CO)O2)c(=O)n1 | inactive |
| Cc1ccc(C(=O)OCC(=O)NCc2cc(C)c(O)c(C)c2)cc1S(=O)(=O)N1CCCCC1 | inactive |
| CC(OC(=O)CCCC(=O)Nc1ccc(F)cc1)C(=O)c1ccccc1 (stereo not drawn) | inactive |
| CC1Cc2ccccc2N1S(=O)(=O)c1cccc(C(=O)N2CCN(c3ncccn3)CC2)c1 (stereo not drawn) | inactive |
| COc1ccccc1N1CCN(C(CNS(=O)(=O)c2cccs2)c2cccnc2)CC1 (stereo not drawn) | inactive |
| CN(C[C@H](Cc1ccccc1)N(C[C@H](Cc1ccccc1)N(CCC(C)(C)C)N=O)N=O)N=O | inactive |
| O=C1c2cccc3c(O)ccc(c23)C(=O)N1c1ccc(Cl)cc1 | inactive |
| N#CC1=C(N)OC2=C(CCc3ccccc32)C1c1ccccc1Cl (stereo not drawn) | inactive |
| COc1nc(N)nc(NC(=O)c2cccs2)c1N=O | inactive |
| Cc1ccc(Cc2c(-c3ccc(C)cc3)nc3c(C)cc(Br)cn23)cc1 | inactive |
| CC(C)(C)NC(=O)c1cccc2c1-c1ccccc1C2=O | inactive |
| CC1=C(C(=O)NC2CCCCC2C)C2(CCC(C)CC2)OC1=O (stereo not drawn) | inactive |
| COc1ccc(C(C#N)CC(=O)c2ccc3c(c2)OCO3)cc1OC (stereo not drawn) | inactive |
| Cc1cc(Br)cn2c(Cc3ccsc3)c(-c3ccc(F)cc3)nc12 | inactive |
